# Measurements as given in the supplement of paper PMC10037445.
# Where “and” joins values, the source holds several entries; their conditions need not be identical. Equal entries are not always repeated. Over roughly 2,900 compounds, “NF-kB SEAP reporter activity, fold change vs agonist alone” has its median near 0.99; the highest 2% begin near 2.6. Only a selection was taken, and the highest values are over-represented in it overall.
# Tests used:
# RAW-Dual [1] = experiment: NF-kB SEAP reporter activity, fold change vs agonist alone; cytotoxicity flag (confluency mask): not cytotoxic; higher = enhanced NF-kB activity
# Procedure, shortened: (§1)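 After 50 nL of library stock was delivered by pin tool to RAW-Dual macrophages (50,000 cells/well, DMEM, 384-well plates), a PRR agonist was added 1 h later and the plates were kept at 37 °C, 5% CO2. Twenty hours later, IRF was read from supernatant by QuantiLuc luminescence and NF-κB by QuantiBlue absorbance at 620 nm. Reporter activity is stated as fold change over agonist-alone wells. Wells with IncuCyte confluency under 70% of agonist controls in both mask sets were counted as cytotoxic.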
# RAW-Dual [2] = experiment: NF-kB SEAP reporter activity, fold change vs agonist alone; higher = enhanced NF-kB activity; settings: library stock concentration (final ~1000-fold dilution): 10 mM
# Procedure, shortened: as §1
# RAW-Dual [3] = experiment: NF-kB SEAP reporter activity, fold change vs agonist alone; cytotoxicity flag (confluency mask): cytotoxic (confluency <70% of control); higher = enhanced NF-kB activity
# Procedure, shortened: as §1
# [4] = agonist: ODN 1826 (TLR9) 0.5 ug/mL
# [5] = agonist: Pam2CSK4 (TLR2/6) 0.1 ug/mL
# [6] = agonist: Pam3CSK4 (TLR2/1) 0.1 ug/mL
# [7] = cytotoxicity flag (confluency mask): not cytotoxic, agonist: Imiquimod (TLR7) […]
# [8] = cytotoxicity flag (confluency mask): not cytotoxic, agonist: MPLA (TLR4) […]
# [9] = cytotoxicity flag (confluency mask): cytotoxic (confluency <70% of control), agonist: Imiquimod (TLR7) […]
# [10] = cytotoxicity flag (confluency mask): cytotoxic (confluency <70% of control), agonist: MPLA (TLR4) […]
smiles,measurement,setting,value
CC/C(C)=C/CC[C@](C)(O)C1CC[C@]2(C)C3C[C@@H](O[C@@H]4O[C@H](CO)[C@@H](O)[C@H](O)[C@H]4O[C@@H]4O[C@@H](C)[C@H](O)[C@@H](O)[C@H]4O)C4C(C)(C)C(O)CC[C@]4(C)C3C[C@H](O)C12 (stereo partly drawn) (library stock concentration (final ~1000-fold dilution): 10 mM),NF-kB SEAP reporter activity,RAW-Dual [1]; agonist: LPS (TLR4) 0.1 ug/mL,1.2
same,NF-kB SEAP reporter activity,RAW-Dual [1]; [4],0.992
same,NF-kB SEAP reporter activity,RAW-Dual [1]; [5],0.952
same,NF-kB SEAP reporter activity,RAW-Dual [1]; [6],1.14
CC/C(C)=C/CC[C@](C)(O)C1CC[C@]2(C)C3C[C@@H](O[C@@H]4O[C@H](CO)[C@@H](O)[C@H](O)[C@H]4O[C@@H]4O[C@@H](C)[C@H](O)[C@@H](O)[C@H]4O)C4C(C)(C)C(O)CC[C@]4(C)C3C[C@H](O)C12 (stereo partly drawn),NF-kB SEAP reporter activity,RAW-Dual [2]; [7],0.952
same,NF-kB SEAP reporter activity,RAW-Dual [2]; [8],0.934
Cc1ccccc1C(=O)N1CCc2cc(-c3nc(NC(=O)Cc4ccc5c(c4)OCO5)sc3C)ccc21 (library stock concentration (final ~1000-fold dilution): 10 mM),NF-kB SEAP reporter activity,RAW-Dual [1]; agonist: LPS (TLR4) 0.1 ug/mL,1.34 and 1.45
same,NF-kB SEAP reporter activity,RAW-Dual [1]; [4],0.971 and 0.758
same,NF-kB SEAP reporter activity,RAW-Dual [1]; [5],0.716 and 0.692
same,NF-kB SEAP reporter activity,RAW-Dual [1]; [6],0.695 and 0.61
CN1C(=O)C(C)(C)Oc2c(-c3cn(C)c(=O)c4[nH]ccc34)cc(S(C)(=O)=O)cc21,NF-kB SEAP reporter activity,RAW-Dual [2]; [9],1.56
same,NF-kB SEAP reporter activity,RAW-Dual [2]; [10],2.34
CCS(=O)(=O)Nc1ccc(Oc2ccc(F)cc2F)c(-c2cn(C)c(=O)c3[nH]ccc23)c1,NF-kB SEAP reporter activity,RAW-Dual [2]; [9],1.54
same,NF-kB SEAP reporter activity,RAW-Dual [2]; [10],2.13
CCNC(=O)c1cc2c(-c3cc(C(C)(C)O)ccc3Oc3c(C)cc(F)cc3C)cn(C)c(=O)c2[nH]1 (library stock concentration (final ~1000-fold dilution): 10 mM),NF-kB SEAP reporter activity,RAW-Dual [3]; agonist: LPS (TLR4) 0.1 ug/mL,0.903
same,NF-kB SEAP reporter activity,RAW-Dual [3]; [4],1.34
same,NF-kB SEAP reporter activity,RAW-Dual [3]; [5],0.318
same,NF-kB SEAP reporter activity,RAW-Dual [3]; [6],0.842
CCS(=O)(=O)Nc1ccc(Oc2ccc(F)cc2F)c(-c2cn(C)c(=O)c3[nH]ccc23)c1 (library stock concentration (final ~1000-fold dilution): 10 mM),NF-kB SEAP reporter activity,RAW-Dual [3]; agonist: LPS (TLR4) 0.1 ug/mL,3.19
same,NF-kB SEAP reporter activity,RAW-Dual [3]; [4],2.18
same,NF-kB SEAP reporter activity,RAW-Dual [3]; [5],0.424
same,NF-kB SEAP reporter activity,RAW-Dual [3]; [6],1.13
CCNC(=O)c1cc2c(-c3cc(C(C)(C)O)ccc3Oc3c(C)cc(F)cc3C)cn(C)c(=O)c2[nH]1,NF-kB SEAP reporter activity,RAW-Dual [2]; [9],1.4
same,NF-kB SEAP reporter activity,RAW-Dual [2]; [10],1.84
CN1C(=O)C(C)(C)Oc2c(-c3cn(C)c(=O)c4[nH]ccc34)cc(S(C)(=O)=O)cc21 (library stock concentration (final ~1000-fold dilution): 10 mM),NF-kB SEAP reporter activity,RAW-Dual [3]; agonist: LPS (TLR4) 0.1 ug/mL,2.16
same,NF-kB SEAP reporter activity,RAW-Dual [3]; [4],1.73
same,NF-kB SEAP reporter activity,RAW-Dual [3]; [5],0.658
same,NF-kB SEAP reporter activity,RAW-Dual [3]; [6],1.99
CC1OC(OC2C(CO)OC(OCC3OC(OC(=O)[C@]45CC[C@@H](C)[C@H](C)[C@H]4C4=CCC6[C@@]7(C)C[C@@H](O)[C@@H](O)[C@@](C)(CO)C7CC[C@@]6(C)[C@]4(C)CC5)C(O)C(O)C3O)C(O)C2O)C(O)C(O)C1O (stereo partly drawn),NF-kB SEAP reporter activity,RAW-Dual [2]; [7],0.975
same,NF-kB SEAP reporter activity,RAW-Dual [2]; [8],1.12
CC1OC(OC2C(CO)OC(OCC3OC(OC(=O)[C@]45CC[C@@H](C)[C@H](C)[C@H]4C4=CCC6[C@@]7(C)C[C@@H](O)[C@@H](O)[C@@](C)(CO)C7CC[C@@]6(C)[C@]4(C)CC5)C(O)C(O)C3O)C(O)C2O)C(O)C(O)C1O (stereo partly drawn) (library stock concentration (final ~1000-fold dilution): 10 mM),NF-kB SEAP reporter activity,RAW-Dual [1]; agonist: LPS (TLR4) 0.1 ug/mL,1.08
same,NF-kB SEAP reporter activity,RAW-Dual [1]; [4],0.915
same,NF-kB SEAP reporter activity,RAW-Dual [1]; [5],1.06
same,NF-kB SEAP reporter activity,RAW-Dual [1]; [6],1.1
Cc1c(CN2CCC(Nc3ncnc4sc(CC(F)(F)F)cc34)CC2)ccc2[nH]c(C#N)cc12 (library stock concentration (final ~1000-fold dilution): 10 mM),NF-kB SEAP reporter activity,RAW-Dual [1]; agonist: LPS (TLR4) 0.1 ug/mL,1.32
same,NF-kB SEAP reporter activity,RAW-Dual [1]; [4],0.176
same,NF-kB SEAP reporter activity,RAW-Dual [1]; [5],0.631
same,NF-kB SEAP reporter activity,RAW-Dual [1]; [6],0.575
Cc1c(CN2CCC(Nc3ncnc4sc(CC(F)(F)F)cc34)CC2)ccc2[nH]c(C#N)cc12,NF-kB SEAP reporter activity,RAW-Dual [2]; [7],0.878
same,NF-kB SEAP reporter activity,RAW-Dual [2]; [8],0.915
O=C(NC1=CC(=O)[C@H]2O[C@H]2[C@H]1O)c1ccccc1O (library stock concentration (final ~1000-fold dilution): 10 mM),NF-kB SEAP reporter activity,RAW-Dual [1]; agonist: LPS (TLR4) 0.1 ug/mL,0.727
same,NF-kB SEAP reporter activity,RAW-Dual [1]; [4],0.951
same,NF-kB SEAP reporter activity,RAW-Dual [1]; [5],0.806
same,NF-kB SEAP reporter activity,RAW-Dual [1]; [6],0.551
O=C(NC1=CC(=O)[C@H]2O[C@H]2[C@H]1O)c1ccccc1O,NF-kB SEAP reporter activity,RAW-Dual [2]; [7],1
same,NF-kB SEAP reporter activity,RAW-Dual [2]; [8],1.08
COc1cc(OC)c(C=CS(=O)(=O)Cc2ccc(OC)c(NCC(=O)O)c2)c(OC)c1 (library stock concentration (final ~1000-fold dilution): 10 mM),NF-kB SEAP reporter activity,RAW-Dual [1]; agonist: LPS (TLR4) 0.1 ug/mL,4.24
same,NF-kB SEAP reporter activity,RAW-Dual [1]; [4],3.24
same,NF-kB SEAP reporter activity,RAW-Dual [1]; [5],2.21
same,NF-kB SEAP reporter activity,RAW-Dual [1]; [6],2.56
COc1ccc(CNC(=O)CCl)cc1OC,NF-kB SEAP reporter activity,RAW-Dual [2]; [7],1.02
same,NF-kB SEAP reporter activity,RAW-Dual [2]; [8],0.962
COc1cc(OC)c(C=CS(=O)(=O)Cc2ccc(OC)c(NCC(=O)O)c2)c(OC)c1,NF-kB SEAP reporter activity,RAW-Dual [2]; [7],2.64
same,NF-kB SEAP reporter activity,RAW-Dual [2]; [8],2.27
COc1ccc(CNC(=O)CCl)cc1OC (library stock concentration (final ~1000-fold dilution): 10 mM),NF-kB SEAP reporter activity,RAW-Dual [1]; agonist: LPS (TLR4) 0.1 ug/mL,0.67
same,NF-kB SEAP reporter activity,RAW-Dual [1]; [4],0.674
same,NF-kB SEAP reporter activity,RAW-Dual [1]; [5],0.728
same,NF-kB SEAP reporter activity,RAW-Dual [1]; [6],0.679
CC(=O)C1CCC2C3CCC4=CC(=O)CCC4(C)C3CCC12C (stereo not drawn),NF-kB SEAP reporter activity,RAW-Dual [2]; [7],0.441
same,NF-kB SEAP reporter activity,RAW-Dual [2]; [8],1.06
CC(=O)C1CCC2C3CCC4=CC(=O)CCC4(C)C3CCC12C (stereo not drawn) (library stock concentration (final ~1000-fold dilution): 10 mM),NF-kB SEAP reporter activity,RAW-Dual [1]; agonist: LPS (TLR4) 0.1 ug/mL,0.981
same,NF-kB SEAP reporter activity,RAW-Dual [1]; [4],1.06
same,NF-kB SEAP reporter activity,RAW-Dual [1]; [5],1.38
same,NF-kB SEAP reporter activity,RAW-Dual [1]; [6],1.51
O=C1CN(/N=C/c2ccc([N+](=O)[O-])o2)C(=O)N1 (library stock concentration (final ~1000-fold dilution): 10 mM),NF-kB SEAP reporter activity,RAW-Dual [1]; agonist: LPS (TLR4) 0.1 ug/mL,1.09
same,NF-kB SEAP reporter activity,RAW-Dual [1]; [4],0.855
same,NF-kB SEAP reporter activity,RAW-Dual [1]; [5],1.1
same,NF-kB SEAP reporter activity,RAW-Dual [1]; [6],1.11
Cc1ccc(/C=N/NC(=O)c2ccccc2Oc2ccccc2)o1,NF-kB SEAP reporter activity,RAW-Dual [2]; [7],0.972
same,NF-kB SEAP reporter activity,RAW-Dual [2]; [8],1.09
O=C1CN(/N=C/c2ccc([N+](=O)[O-])o2)C(=O)N1,NF-kB SEAP reporter activity,RAW-Dual [2]; [7],0.924
same,NF-kB SEAP reporter activity,RAW-Dual [2]; [8],0.948
O=C(N/N=C/c1ccc([N+](=O)[O-])o1)c1ccc(O)cc1,NF-kB SEAP reporter activity,RAW-Dual [2]; [9],2.58
same,NF-kB SEAP reporter activity,RAW-Dual [2]; [10],2.03
Cc1ccc(/C=N/NC(=O)c2ccccc2Oc2ccccc2)o1 (library stock concentration (final ~1000-fold dilution): 10 mM),NF-kB SEAP reporter activity,RAW-Dual [1]; agonist: LPS (TLR4) 0.1 ug/mL,1.08
same,NF-kB SEAP reporter activity,RAW-Dual [1]; [4],0.922
same,NF-kB SEAP reporter activity,RAW-Dual [1]; [5],0.955
same,NF-kB SEAP reporter activity,RAW-Dual [1]; [6],1.31
O=C(N/N=C/c1ccc([N+](=O)[O-])o1)c1ccc(O)cc1 (library stock concentration (final ~1000-fold dilution): 10 mM),NF-kB SEAP reporter activity,RAW-Dual [3]; agonist: LPS (TLR4) 0.1 ug/mL,3.8
same,NF-kB SEAP reporter activity,RAW-Dual [3]; [4],1.64
same,NF-kB SEAP reporter activity,RAW-Dual [3]; [5],1.38
same,NF-kB SEAP reporter activity,RAW-Dual [3]; [6],1.55
COC1/C=C\C=C(/C)C(=O)NC2=CC(=O)C(NCCN(C)C)=C(CC(C)CC(OC)C(O)C(C)/C=C(\C)C1OC(N)=O)C2=O.Cl (stereo not drawn),NF-kB SEAP reporter activity,RAW-Dual [2]; [7],0.497
same,NF-kB SEAP reporter activity,RAW-Dual [2]; [8],0.345
COC1/C=C\C=C(/C)C(=O)NC2=CC(=O)C(NCCN(C)C)=C(CC(C)CC(OC)C(O)C(C)/C=C(\C)C1OC(N)=O)C2=O.Cl (stereo not drawn) (library stock concentration (final ~1000-fold dilution): 10 mM),NF-kB SEAP reporter activity,RAW-Dual [1]; agonist: LPS (TLR4) 0.1 ug/mL,0.267
same,NF-kB SEAP reporter activity,RAW-Dual [1]; [4],0.313
same,NF-kB SEAP reporter activity,RAW-Dual [1]; [5],0.154
same,NF-kB SEAP reporter activity,RAW-Dual [1]; [6],0.199
